# A selection: hits, their analogues and other compounds. The true share with any hit is near 7.3%.
# FLuc counter: firefly luciferase modulation, counter-screen for miR-21 project. purified FLuc, Km substrates, luminescence inhibition. actives 6.9% (n = 360,000). AID 588342. P08659. Potency, µM (highest dose often 57.5 µM), for inactives: at the highest dose activity change, negative = inhibition, usual class: inhibitors;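 further: plate controls were vehicle for no effect and reference inhibitor for full effect; nearly all actives have a fitted effect of over 55% in size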
# Target sequence (P08659 whole entry, looked up): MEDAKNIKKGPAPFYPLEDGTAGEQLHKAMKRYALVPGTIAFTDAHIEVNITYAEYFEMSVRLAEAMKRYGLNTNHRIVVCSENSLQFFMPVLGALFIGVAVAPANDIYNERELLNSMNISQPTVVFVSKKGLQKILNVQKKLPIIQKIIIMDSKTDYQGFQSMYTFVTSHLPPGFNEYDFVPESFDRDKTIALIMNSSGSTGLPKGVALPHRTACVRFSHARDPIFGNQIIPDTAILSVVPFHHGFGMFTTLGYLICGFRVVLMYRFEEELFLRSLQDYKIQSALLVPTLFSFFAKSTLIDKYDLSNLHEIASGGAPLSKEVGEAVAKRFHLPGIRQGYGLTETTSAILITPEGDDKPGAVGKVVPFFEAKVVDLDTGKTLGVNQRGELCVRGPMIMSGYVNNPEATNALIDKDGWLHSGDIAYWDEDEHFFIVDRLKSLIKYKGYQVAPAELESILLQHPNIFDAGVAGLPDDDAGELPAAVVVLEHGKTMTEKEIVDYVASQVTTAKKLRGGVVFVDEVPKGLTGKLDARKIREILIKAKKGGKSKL
#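 Purified P. pyralis luciferase (10nM final) with 10uM D-luciferin and 10uM ATP (Km levels) in 50mM Tris acetate pH 7.5, 10mM Mg acetate, 0.01% Tween-20, 0.05% BSA; qHTS 6-point titration, ~60 µM downward; luminescence read.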
# NPC1 promoter act: activates the NPC1 promoter | Huh7 NPC1 promoter luciferase reporter, 24 h | actives 2.4% (n = 320,000) | Potency, µM (series often up to 9.22 µM), for the others: at the top dose activation, actives largely listed as activators; further: % of control where 0% means no effect; nearly all actives have a fitted effect of over 60% in size
#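 Quantitative HTS used a cell-based reporter: Huh7 cells stably bearing the NPC1 promoter upstream of luciferase were treated with compounds for 24 h, and promoter activation was read as luminescence.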
# Rab9 prom act: Rab9 promoter activation; Potency, µM (titrated, usually from 9.22 µM), for the others: at the top dose activation, negative = inhibition, most hits filed as activators; actives 2.8% (n = 320,000); Huh7 Rab9 promoter-luciferase reporter, luminescence, 24 h; further: % of control where 0% means no effect; nearly all actives have a fitted effect of over 60% in size
#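 Huh7 reporter line, Rab9 promoter upstream of luciferase. Compound exposure 24 h at 37 °C in reduced-serum medium with 10% FBS. Read-out: luminescence.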
# Luc counter: blocks Kinase-Glo luciferase, a counter-screen artifact; Kinase-Glo luciferase, ATP luminescence, 8 min; Potency, µM (highest dose often 38.3 µM), without a hit: at the highest dose activity change, negative = inhibition, hits mostly inhibitors; actives 0.28% (n = 200,000); AID 1379; further: on the % scale 0 is the no-effect control and ±100 the full control effect; nearly all actives have a fitted effect of over 60% in size
#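 Compounds were added to a substrate mix at pH 7.2 (50 mM imidazole, 10 uM ATP, within the enzyme's linear range), followed by Kinase-Glo detection reagent; luminescence was measured after 8 minutes at ambient temperature.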
# SMN2 splice enh: SMN2 splice variant enhancement | HEK293 SMN2-luciferase splicing reporter, luminescence, 30-36 h | Potency, µM (top dose mostly 46.1 µM), for the others: at the highest dose activity change, positive = activation, actives largely listed as activators | actives 2.8% (n = 210,000) | AID 1458; further: % of control where 0% means no effect; nearly all actives have a fitted effect of over 55% in size
#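 HEK293 cells carry an SMN2 […]–luciferase reporter in which exon 7 inclusion puts luciferase in frame. Cells were plated 10-12 h before compound addition, then incubated 30-36 h at 37C. ONE-Glo luminescence was read; sodium butyrate at 4.5 mM final served as control.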
# ELG1 genotox: genotoxicity induction in ELG1-luciferase HEK293T cells. HEK293T ELG1-luciferase reporter, luminescence, 16 h. Potency, µM (doses to about 46 µM), for inactives: at the top dose activity change, positive = activation, most hits filed as activators. actives 1.3% (n = 330,000). AID 504466; further: % of control where 0% means no effect; nearly all actives have a fitted effect of over 60% in size
#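 DMSO vehicle served as control against compound-treated ELG1-luciferase HEK293T cells; exposure lasted 16 hr at 37 °C and 5% CO2, followed by ONE-Glo luminescence detection after 30 min.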
# Starred values were filed as active, the others as inactive; u = inconclusive; x = no result shown; [ ] = dose if it differs, or a comment. The call rests on the fitted dose curve; in most records, active means well fitted curve in the direction sought with a large enough effect; inconclusive means small, poorly fitted or top-dose-only effect, or another doubt; inactive means no such curve, though single readings can be large; an effect the other way counts as inactive or inconclusive. Potency means the concentration at half of the fitted maximal effect.
SMILES,FLuc counter,NPC1 promoter act,Rab9 prom act,Luc counter,SMN2 splice enh,ELG1 genotox
CCCCOc1ncnc2c1[nH]c1ccc(OCC)cc12,-2.5%,-2.2%,-16.0%,-6.1%,-19.5%,-1.0%
Cc1ccccc1OCC(=O)OCC(=O)c1cc(C)n(C2CC2)c1C,u,-3.9%,1.2%,x,x,4.0%
Cc1nc2ccc(C(=O)Nc3ccc4nc[nH]c4c3)cc2[nH]1,u,0.9%,-3.6%,x,x,-2.3%
COc1ccc(NC(=O)c2cn(-c3ccccc3)nc2-c2ccncc2)cc1,u,-4.6%,-2.2%,-2.2%,-2.8%,-7.7%
Cc1cccc(NC(=O)c2onc3c2CCCC3)n1,0.757µM*,0.501µM*,0.398µM*,4.47µM*,x,0.92µM*
O=C(O)c1cccc(CSc2ncn[nH]2)c1,19µM*,11.9%,u,x,x,-0.8%
COc1ccc(Cc2nc(-c3ccc(-n4cccc4)cc3)no2)cc1,-7.8%,0.4%,-3.6%,0.9%,-33.6%,1.8%
NC(=O)N/N=C/c1ccccc1OC(=O)c1ccccc1Br,26.9µM*,-4.6%,-2.1%,0.5%,-23.2%,-7.7%
O=C(CN1CCCCC1)Nc1scc2c1c(=O)oc1ccccc12,-9.5%,u,2.82µM*,x,x,14.7%
Cc1ccc2oc(=O)n(Cc3ccccc3Cl)c2c1,-17.7%,x,x,x,-1.6%,x
C=CCOc1cccc(/C=C/c2nc3ccccc3c(=O)[nH]2)c1,1.51µM*,u,3.55µM*,x,x,9.2µM*
NC(=O)N/N=C/c1ccc2cccc(OCc3ccccc3)c2n1,19µM*,-1.1%,0.9%,x,x,7.0%
CCC1CCCCN1C(=O)c1cc(-c2ccc(Cl)c(Cl)c2)on1 (centres undefined),19µM*,u,u,-1.5%,48.4%,u
CCCCn1cc(S(=O)(=O)c2cc(C)ccc2C)c(=O)c2cc(F)c(F)cc21,-2.2%,x,x,x,10.6%,x
Cc1nn(CC(=O)NC2CC2)c(=O)c2cc3cc(F)ccc3n12,-3.8%,x,x,x,-10.5%,x
CCCCC1CCC(C(=O)N2CC(=O)Nc3ccc(C)cc3C2c2ccc(F)cc2)CC1 (centres undefined),-6.5%,x,x,x,3.5%,x
O=C(Nc1cccc(C(=O)O)c1)/C(=C\c1ccccc1)NC(=O)c1cccc2ccccc12,21.3µM*,-4.4%,-0.1%,-1.1%,x,0.4%
COc1cccc2[nH]c(=O)c(-c3ccccc3)cc12,12µM*,3.55µM*,2.82µM*,x,x,u
Cc1cccc(-c2cc(C(=O)Nc3ccc4c(c3)OCCO4)c3ccccc3n2)c1,6.75µM*,-0.9%,14.2%,-19.8%,-9.1%,-7.0%
CCCCOC(=O)c1ccc(NS(=O)(=O)c2c(C)nc3scc(C)n3c2=O)cc1,u,x,x,x,-41.7%,x
CCOC(=O)Cc1c(C(=O)OCC)nnc2c(-c3ccccc3)c(C)nn12,-18.4%,x,x,x,-1.8%,x
CCOc1cc(C2C(C#N)=C(N)Oc3n[nH]c(C)c32)ccc1OCCN1CCOCC1 (centres undefined),4.5%[2.3 µM],3.98µM*,22.0%,6.1%,41.7%,5.6%
Cc1cc(NC(=O)c2cccs2)ncc1NC(=O)C(C)C,15.1µM*,1.78µM*,2.24µM*,x,x,-3.0%
NC(=O)c1ccc(-c2noc(-c3cccc(Cl)c3)n2)cc1,u,2.51µM*,u,x,x,u
O=C(NCc1cccs1)c1ccc(Cn2c(SCc3ccc(F)cc3)nc3cccnc32)cc1,5.36µM*,x,x,x,x,x
SMILES,FLuc counter,NPC1 promoter act,Rab9 prom act,Luc counter,SMN2 splice enh,ELG1 genotox
COc1cc(/C=N/NC(=O)C23CC4CC(CC(C4)C2)C3)cc(Br)c1O,13.5µM*,-1.1%,3.0%,0.1%,5.7%,1.7%
Cc1cc(NC(=O)c2cc(-c3ccccc3)on2)n(-c2ccccc2)n1,1.2%,-1.5%,-1.1%,1.3%,u,0.3%
COc1cccc(C(=O)Nc2cccc(NC(=O)c3ccc(Cl)cc3Cl)c2)c1,7.57µM*,x,x,x,-8.5%,x
Oc1ccc(NCc2ccc(OCc3ccccc3)cc2)cc1,26.9µM*,-12.7%,-5.5%,x,21.3%,u
CS(=O)(=O)c1ccccc1-c1nc(-c2cc(C(F)(F)F)cc(C(F)(F)F)c2)no1,1.2%,-4.0%,1.6%,0.9%,0.6%,1.7%
COc1ccc(N2C(=O)CS(=O)(=O)C23C(=O)N(Cc2ccccc2F)c2ccccc23)cc1Cl (centres undefined),-1.7%,x,x,x,x,x
